Compounds without any hit were thinned out: in the full panel of roughly 83,000, 20% have a hit.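 Cells were grown in 96-well plates and exposed to the test compound at a single concentration for 48 hours; results are reported as percent growth, with values below 10 considered active.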 A number with no mark means an inactive call. Active and inactive are the calls of the source.
Experiments:
Assay in all cases: NCI-60 one-dose screen, 48 h (100 = growth as untreated, 0 = no growth, -100 = all killed)
Conditions in all cases: 10 µM unless noted
SR leukemia = tested on: SR leukemia
OVCAR-8 ovarian = tested on: OVCAR-8 ovarian
OVCAR-5 ovarian = tested on: OVCAR-5 ovarian
OVCAR-4 ovarian = tested on: OVCAR-4 ovarian
SK-OV-3 ovarian = tested on: SK-OV-3 ovarian
IGROV1 ovarian = tested on: IGROV1 ovarian
OVCAR-3 ovarian = tested on: OVCAR-3 ovarian
HS 578T breast = tested on: HS 578T breast
NCI/ADR-RES ovarian = tested on: NCI/ADR-RES ovarian

Compound | growth (SR leukemia) | growth (OVCAR-8 ovarian) | growth (OVCAR-5 ovarian) | growth (OVCAR-4 ovarian) | growth (SK-OV-3 ovarian) | growth (IGROV1 ovarian) | growth (OVCAR-3 ovarian) | growth (HS 578T breast) | growth (NCI/ADR-RES ovarian)
CCNCc1c(-c2cccc(OC(F)(F)F)c2)[nH]c2ccc(N3CCCC3)cc2c1=O | 9.06% (active) | 22.5% | 24.5% | 49.8% | 34.2% | 22.6% | -6.81% (active) | 8.12% (active) | 9.42% (active)
CCC(=O)Nc1ccc(-c2nc(-c3cccc(O)c3)c(-c3ccnc(Br)c3)[nH]2)cc1 | 38.2% | 51.8% | 92.9% | 51.1% | 93.9% | 85.4% | 67.5% | 23% | 96.5%
Cc1cc(Cl)cc(NS(=O)(=O)c2ccc(-c3cnc(C4CC4)o3)cc2)c1 | 27.1% | 38.7% | 43.6% | 66.2% | 72.8% | 33.2% | -24.3% (active) | 35.6% | 10.1%
O=C1/C(=C/c2ccccc2[N+](=O)[O-])Oc2ccc(O)cc21 | 2.82% (active) | 20.7% | 38.2% | 34.8% | 84% | 33.5% | -18.9% (active) | 53.6% | 49%
O=S(=O)(Nc1ccc(-c2nc(-c3cccc(O)c3)c(-c3ccnc(Br)c3)[nH]2)cc1)c1ccccc1 | -9.8% (active) | 9.98% (active) | 64.6% | 9.17% (active) | 54.7% | 42.1% | 32.1% | -0.856% (active) | 61.1%
